Results on 64 compounds are retold here after PubChem BioAssay AID376 (PDSP, 2006).

The whole screen tested about 2,000 compounds, of which about 250 (12%) were called active. The full list was thinned out, with actives kept by preference. Unmarked numbers belong to inactive results. No stated cut-off is given here; in the data, active means hERG blockade below about -20% or above about 20%; inactive means in between.

The target in the experiment is Voltage-gated inwardly rectifying potassium channel KCNH2 (Homo sapiens) (UniProt Q12809). Briefly: KCNH2 potassium channel function modulators, cell-based (AID 376).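 Further: 0% = buffer alone and 100% = reference blocker.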 Particulars: hERG-expressing cells, channel activity single-concentration screen; concentration not given here. On the technique in general: hERG is a cardiac potassium channel; its block is linked to QT prolongation.
Voltage-gated inwardly rectifying potassium channel KCNH2 (Homo sapiens), sequence (Q12809 whole entry, looked up): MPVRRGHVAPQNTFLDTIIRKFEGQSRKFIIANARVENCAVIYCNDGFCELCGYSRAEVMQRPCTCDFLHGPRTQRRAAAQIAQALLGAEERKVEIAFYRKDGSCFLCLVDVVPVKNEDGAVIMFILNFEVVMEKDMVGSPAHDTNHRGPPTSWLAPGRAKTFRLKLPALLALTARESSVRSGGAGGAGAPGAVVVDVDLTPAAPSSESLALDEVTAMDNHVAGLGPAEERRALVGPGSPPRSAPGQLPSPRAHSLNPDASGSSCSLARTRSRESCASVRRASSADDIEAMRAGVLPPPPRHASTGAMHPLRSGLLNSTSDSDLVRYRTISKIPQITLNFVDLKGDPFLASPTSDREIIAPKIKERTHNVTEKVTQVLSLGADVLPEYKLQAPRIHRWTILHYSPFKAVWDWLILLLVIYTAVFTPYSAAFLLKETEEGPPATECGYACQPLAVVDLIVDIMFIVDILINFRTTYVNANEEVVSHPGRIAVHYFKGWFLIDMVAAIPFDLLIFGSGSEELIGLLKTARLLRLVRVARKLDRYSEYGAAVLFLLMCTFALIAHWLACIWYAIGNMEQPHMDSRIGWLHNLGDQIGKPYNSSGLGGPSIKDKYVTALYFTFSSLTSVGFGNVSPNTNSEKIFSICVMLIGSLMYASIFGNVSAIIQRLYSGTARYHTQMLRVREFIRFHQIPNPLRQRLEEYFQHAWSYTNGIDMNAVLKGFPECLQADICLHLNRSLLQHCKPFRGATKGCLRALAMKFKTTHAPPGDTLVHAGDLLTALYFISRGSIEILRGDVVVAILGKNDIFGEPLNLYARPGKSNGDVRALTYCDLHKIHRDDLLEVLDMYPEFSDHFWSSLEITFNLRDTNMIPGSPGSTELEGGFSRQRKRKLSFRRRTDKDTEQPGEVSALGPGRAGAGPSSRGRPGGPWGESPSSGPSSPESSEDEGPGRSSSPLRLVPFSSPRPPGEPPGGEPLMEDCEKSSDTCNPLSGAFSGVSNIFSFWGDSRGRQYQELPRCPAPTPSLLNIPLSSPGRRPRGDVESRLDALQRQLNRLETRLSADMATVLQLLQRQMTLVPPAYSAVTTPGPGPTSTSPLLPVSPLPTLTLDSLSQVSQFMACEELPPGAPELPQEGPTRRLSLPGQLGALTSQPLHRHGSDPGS
For the compound `O=C(CCN1CCOCC1)Nc1ccc(F)cc1F`, the hERG blockade is 4.1%.
In the case of `N#CC(=NCCO)C1=C(O)c2ccccc2C1=O` it was -3.02%; in that of `CC1Oc2ccc(C(=O)CC(C(=O)O)c3ccc4c(c3)OCO4)cc2O1` (centres undefined), -27.6% (active); in that of `CC1(C)OC2COC(c3[nH]nc4c(=O)[nH]c(=O)[nH]c34)C2O1` (centres undefined), 16.5%.
In the case of `CC(C)C(=O)C(C)(C)CCc1ccccn1` it was 1.93%; in that of `O=C(O)C(Sc1ccc(Cl)cc1)Sc1ccc(Cl)cc1`, -7.17%; in that of `NC(=[SH+])[N-]N=Cc1ccccn1.O=S(=O)([O-])O.[Fe]`, 8.22%.
In the case of `NCCCc1c(-c2ccccc2)nc(N)[nH]c1=O` it was -2.69%.
For the compound `CC(CCC(=O)O)C1CCC2C3CCC4CC(O)CCC4(C)C3CC(O)C12C` (centres undefined), the hERG blockade was 2.74%.
In the case of `S=C1SCN(C2CCCCCCCCCCC2)CN1C1CCCCCCCCCCC1` it was 0.139%; in that of `O=C(O)C(Cc1cc(I)c(O)c(I)c1)C1CCCCC1` (centres undefined), 35.2% (active); in that of `Clc1ccc2c(NCCNc3ccnc4cc(Cl)ccc34)ccnc2c1`, 0.444%.
In the case of `NC1C2C(CC(=O)O)OCC=C3CN4CCC1(C(=O)C(=O)O)C4CC32` (centres undefined), the hERG blockade was 13%.
As to `COC(NC(N)=O)C(=O)O` (centres undefined), the hERG blockade is 6.05%.
In the case of `Nc1ccc2[nH]cc(CCC(=O)O)c2c1` it was 1.56%.
In the case of `O=C(O)c1ccc(C(=O)O)c(C(=O)Nc2ccc3c(c2)Cc2ccccc2-3)c1` it was -3.35%.
In the case of `CN(CC(=O)O)Cc1c[nH]c2ccccc12` it was -21% (active); in that of `O=C(O)CC(Nc1ccccc1)C(=O)O` (centres undefined), 12.6%; in that of `O=C(O)CCCc1ccc2ccc3ccccc3c2c1`, 8.7%.
With `O=C1c2ccccc2C(=O)c2c(Nc3ccc4c5c(cccc35)C(=O)c3ccccc3-4)cccc21`, the hERG blockade is -13.6%.
In the case of `Nc1cc(S(N)(=O)=O)ccc1SSc1ccc(S(N)(=O)=O)cc1N` it was -0.877%.
In the case of `CC1CC2C3CCC4=CC(=O)C=CC4(C)C3(Cl)C(Cl)CC2(C)C1(O)C(=O)COP(=O)(O)O` (centres undefined) it was 10.3%; in that of `Cc1cc(N2CCCCC2)nc2ccc(Cc3ccc4nc(N5CCCCC5)cc(C)c4c3)cc12`, 81.4% (active); in that of `CCOC(=O)C(C)(C)C(O)C(C)C` (centres undefined), 16.9%.
In the case of `O=C(Oc1ccc2c(c1)CN(Cc1ccccc1)CO2)c1ccccc1` it was 13%.
Take `CC(C)c1ccccc1S(=O)c1ccccc1C(C)(C)O` (centres undefined): the hERG blockade is -9.35%.
In the case of `Cn1c(=S)c2[nH]c(SCCN3C(=O)c4ccccc4C3=O)nc2n(C)c1=O` it was 13.4%; in that of `CC(C)(N=NC(C)(C)C(=N)N)C(=N)N`, 63.7% (active).
In the case of `O=C(O)CCCCn1cnc2c(=S)nc[nH]c21` it was 6.53%.
As to `OC(c1cc(C23CC4CCC2CC(C4)C3)nc2c(Cl)cc(Cl)cc12)C1CCCCN1` (centres undefined), the hERG blockade is -0.23%.
In the case of `Cc1ccc(N=Nc2c(O)c(S(=O)(=O)O)cc3cc(S(=O)(=O)O)ccc23)c(C)c1` it was 2.33%; in that of `CC1CCC(O)(C(C)(C(=O)O)c2ccccc2)CC1` (centres undefined), 5.36%; in that of `CCN(CC)CC[n+]1ccc2c(C)c3[nH]c4ccccc4c3c(C)c2c1`, 36.7% (active).
In the case of `C[N+](C)(N)Cc1nc(-c2ccc(Cl)cc2)no1` it was 1.91%.
Regarding `O=C(O)C1C2CCC(O2)C1C(=O)Nc1cccc2cccnc12` (centres undefined), the hERG blockade was -5.21%.
In the case of `c1ccc(COC2NCCN2Cc2ccccc2)cc1` (centres undefined) it was 7.69%.
In the case of `O=c1ccc(-c2ccccc2)n[nH]1`, the hERG blockade was 17.2%.
In the case of `O=S(=O)(c1cccc(C(F)(F)F)c1)N1c2ccccc2-n2cccc2C1c1cccnc1` (centres undefined) it was 18%.
In the case of `Clc1ccc(-c2nnc(-c3cccc4ccccc34)o2)cc1Cl` it was -2.83%; in that of `O=c1c2ccccc2sc2c(CO)ccc(NCCN3CCCCC3)c12`, 46% (active).
In the case of `c1ccc2nc(CCC3CCCCN3)ccc2c1` (centres undefined) it was -2.95%.
Regarding `CN(C)CCNc1nc2c(c(=O)n(C)c(=O)n2C)n1C`, the hERG blockade was 34% (active).
In the case of `NC(=O)CC(N)c1nn[nH]n1` (centres undefined) it was -2.74%; in that of `CC(C)C12CCC3(CCC4C(C)(C(=O)O)CCCC4(C)C3C1)C(CN)C2` (centres undefined), -4.91%; in that of `CCC1CCC2C3CC=C4CC(OC(C)=O)C(N)CC4(C)C3CCC12C` (centres undefined), 63.9% (active).
As to `CC(CCC(C)=NO)=NO`, the hERG blockade was -14.3%.
On to `CC(CCC(=O)O)C1CCC2C3CCC4CC(O)CCC4(C)C3CCC12C` (centres undefined), for which the hERG blockade is 5.62%.
Take `CCN(Cc1cc(Cl)cc(C)c1O)Cc1c(O)ccc2ccccc12`: the hERG blockade is 13%.
In the case of `COc1ccc2c(c1)N(CCC1CCCCN1C)c1ccccc1S2` (centres undefined) it was 59.1% (active).
In the case of `Cn1c(=O)c2[nH]c(N=NN3CCN(CCO)CC3)nc2n(C)c1=O` it was 0.124%; in that of `CC12CCC(=O)C=C1CCC1C2CCC2(C)C(C(=O)Cn3cnc4c(=S)nc[nH]c43)CCC12` (centres undefined), 12.1%.
In the case of `CC12CCC(=O)C=C1CCC1C2C(O)CC2(C)C(c3csc(-c4ccccc4)n3)CCC12` (centres undefined) it was -6.87%; in that of `CC12CCC(O)CC1CCC1C2CCC2(C)C(c3cc(C(F)(F)F)n[nH]3)CCC12` (centres undefined), 8.14%; in that of `CC(=O)C1CCC2C1(C)CC=C1C23C=CC2(CC(O)CCC12C)C(C(=O)O)C3C(=O)O` (centres undefined), 3.22%.
On to `O=[N+]([O-])c1ccc(NN=C2c3ccccc3Cc3ccccc32)c([N+](=O)[O-])c1`, for which the hERG blockade is 8.87%.
In the case of `O=C1c2ccccc2C(=O)c2c1ccc(C(=O)O)c2-c1ccc2ccccc2c1` it was 66.5% (active); in that of `CC(C)(CC1(C)NC(=O)NC1=O)OCc1ccccc1` (centres undefined), -10.8%.
In the case of `C[N+]1(C)CCc2cc(O)c(O)cc2C1Cc1ccc(O)c(O)c1` (centres undefined) it was -10.5%.
In the case of `Nc1nc2c(ncn2C2CCC(CO)O2)c(=O)n1C(=O)c1ccccc1` (centres undefined) it was -28.6% (active); in that of `Cc1cc(=O)[nH]c2cc3oc4ccccc4c3cc12`, 4.54%; in that of `Cc1ccc2c(c1)NC(c1ccc(C(=O)O)cc1)c1cccn1-2` (centres undefined), -13.1%.
In the case of `CN(C)S(=O)(=O)Nc1ccccn1`, the hERG blockade is 4.55%.
In the case of `NS(=O)(=O)c1ccc(N=Nc2ccc[nH]c2=O)cc1` it was 16%; in that of `CC(C)(C)c1ccc(CN2CCN(C(c3ccccc3)c3ccc(Cl)cc3)CC2)cc1` (centres undefined), 23.1% (active).
